Data from PubChem BioAssay AID1053125 (Broad Institute, 2014).
Measured potencies and affinities stand elsewhere. A number with no mark means an inactive call.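 The calls were made as follows: active = viability loss whose fitted half-maximal concentration is at most twice the top valid tested dose; inconclusive = flat curve with 30 to 70% loss, or poor fit; inactive = the rest.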

test: viability loss in HepG2 liver cells – cell-based, ATP luminescence, cherry-pick, set 6, cytotoxicity control, dose response (AID 1053125); settings: ATP luminescence (CellTiter-Glo), 72 h; series mostly up to 26 µM; activity change, negative = cytotoxicity: at the top concentration

**Q.** With `CSC1=NSC2=NC(=O)/C(=C/c3coc4ccc(O)cc4c3=O)C(=N)N12` as the compound, how does the “activity change, negative = cytotoxicity” value read?
**A.** The value was -14.4%.

**Q.** For `COc1ccccc1OCc1ccc(C(=O)N(C)c2ccccc2)o1`, which “activity change, negative = cytotoxicity” value is on record?
**A.** Its value is 3.98%.

**Q.** For `CCCOc1ccc(NC(=O)c2c(-c3ccccc3)noc2C)cc1`, which “activity change, negative = cytotoxicity” value is on record?
**A.** The value was -6.96%.

**Q.** With `CCOCCCNC(=S)N1CCCN(c2nc3cc(C)c(C)cc3cc2C#N)CC1` as the compound, how does the “activity change, negative = cytotoxicity” value read?
**A.** Its value is 25.8%.

**Q.** For `CCCOc1ccccc1/C=C1\SC(N)=NC1=O`, which “activity change, negative = cytotoxicity” value is on record?
**A.** The value was -8.75%.

**Q.** For `CCC(Sc1nc(N)c(NC(=O)c2ccc(OC)cc2)c(=O)[nH]1)C(=O)O` (stereo not given), which “activity change, negative = cytotoxicity” value is on record?
**A.** Its value is -11.7%.

**Q.** With `CC1CC(C)CN(CCCNC(=O)CCC(=O)N2CC(C)Oc3ccccc32)C1` (stereo not given) as the compound, how does the “activity change, negative = cytotoxicity” value read?
**A.** Its value is -6.78%.

**Q.** With `CCNC(=O)c1cc2c(=O)n3cccc(C)c3nc2n(Cc2ccc(C)cc2)c1=N` as the compound, how does the “activity change, negative = cytotoxicity” value read?
**A.** The value was -17.9%.

**Q.** Which “activity change, negative = cytotoxicity” value does the source give for `COc1ccc(C2C3=C(CCCC3=O)N(CC(=O)O)C3=C2C(=O)CCC3)cc1` here?
**A.** The value was -6.11%.

**Q.** Which “activity change, negative = cytotoxicity” value does the source give for `CC(C)(C)c1csc(N/N=C/c2ccc(O)cc2)n1` here?
**A.** Its value is 41.1%.

**Q.** For `Cc1ccc(C(=O)OCC(=O)Nc2c(C)nn(-c3ccccc3)c2C)c(O)c1`, which “activity change, negative = cytotoxicity” value is on record?
**A.** Its value is 9.12%.

**Q.** For `CCn1c(=N)c(C(=O)NCCCOC)cc2c(=O)n3cccc(C)c3nc21`, which “activity change, negative = cytotoxicity” value is on record?
**A.** Its value is 65.3%.

**Q.** Which “activity change, negative = cytotoxicity” value does the source give for `Cc1cc(CNC(=O)c2ccc3c(c2)OCO3)c2ccccc2n1` here?
**A.** Its value is -4.91%.

**Q.** For `C[C@H](NC(=O)c1nc[nH]c1C(=O)N[C@@H](Cc1ccccc1)C(=O)OC(C)(C)C)C(=O)OCc1ccccc1`, which “activity change, negative = cytotoxicity” value is on record?
**A.** The value was 1.48%.

**Q.** With `COc1ccc(C2CC(c3cccs3)=NN2c2nc(C)c(C(C)=O)s2)cc1OC` (stereo not given) as the compound, how does the “activity change, negative = cytotoxicity” value read?
**A.** The value was -14.8%.

**Q.** For `CCn1c2ccccc2c(=O)c2ccccc21`, which “activity change, negative = cytotoxicity” value is on record?
**A.** The value was -12.7%.

**Q.** With `Cn1c(=N)c(S(=O)(=O)c2ccccc2)cc2c(=O)n3ccccc3nc21` as the compound, how does the “activity change, negative = cytotoxicity” value read?
**A.** Its value is -17%.

**Q.** With `COc1cc(C(c2c(C(=O)O)[nH]c3ccccc23)c2c(C(=O)O)[nH]c3ccccc23)ccc1OCc1ccccc1` as the compound, how does the “activity change, negative = cytotoxicity” value read?
**A.** Its value is -14.1%.

**Q.** With `Cc1ccc(-n2nnnc2CNC(=O)C(=O)c2c[nH]c3ccccc23)cc1C` as the compound, how does the “activity change, negative = cytotoxicity” value read?
**A.** Its value is -9.06%.

**Q.** Which “activity change, negative = cytotoxicity” value does the source give for `O=C(O)c1[nH]c2ccccc2c1C(c1cc(Br)ccc1O)c1c(C(=O)O)[nH]c2ccccc12` here?
**A.** Its value is -3.21%.

**Q.** With `COc1ccccc1N1CCN(C2CCC(C)CC2)CC1` (stereo not given) as the compound, how does the “activity change, negative = cytotoxicity” value read?
**A.** Its value is -3.96%.

**Q.** With `CSCCC1(C(=O)O)NC(c2ccccc2O)C2C(=O)N(C(C)C)C(=O)C21` (stereo not given) as the compound, how does the “activity change, negative = cytotoxicity” value read?
**A.** The value was 4.52%.

**Q.** For `CC1CCCCC1NC(=O)CN1C(=O)c2cccc(N)c2C1=O` (stereo not given), which “activity change, negative = cytotoxicity” value is on record?
**A.** The value was -3.23%.

**Q.** Which “activity change, negative = cytotoxicity” value does the source give for `CC(C)OCCCn1c(=N)c(C(N)=S)cc2c(=O)n3ccccc3nc21` here?
**A.** The value was -3.52%.

**Q.** Which “activity change, negative = cytotoxicity” value does the source give for `COc1ccc(C2C(C#N)=C(N)Oc3cc(O)ccc32)cc1Cl` (stereo not given) here?
**A.** The value was -4.61%.

**Q.** With `CCn1c(=N)c(S(=O)(=O)c2ccccc2)cc2c(=O)n3ccccc3nc21` as the compound, how does the “activity change, negative = cytotoxicity” value read?
**A.** Its value is -12.9%.

**Q.** Which “activity change, negative = cytotoxicity” value does the source give for `COc1ccc(CCNC(=O)c2cc(S(=O)(=O)N3CCCCC3)c[nH]2)cc1OC` here?
**A.** The value was -2.68%.

**Q.** With `CCc1nc(SCC(=O)c2ccccc2)c2ccccc2n1` as the compound, how does the “activity change, negative = cytotoxicity” value read?
**A.** Its value is -8.96%.

**Q.** Which “activity change, negative = cytotoxicity” value does the source give for `CCOCCCNc1c(CC)c(C)c(C#N)c2nc3ccccc3n12` here?
**A.** The value was -11.8%.

**Q.** Which “activity change, negative = cytotoxicity” value does the source give for `COc1ccccc1C1C2=C(CC(C)(C)CC2=O)N(CC(=O)O)C2=C1C(=O)CC(C)(C)C2` here?
**A.** The value was 7.42%.

**Q.** With `Cc1cccn2c(=O)c(/C=C(\C#N)C(N)=O)c(Oc3ccccc3)nc12` as the compound, how does the “activity change, negative = cytotoxicity” value read?
**A.** The value was -7.13%.

**Q.** For `Cc1c(Nc2c3ccccc3nc3ccccc23)c(=O)n(-c2ccccc2)n1C`, which “activity change, negative = cytotoxicity” value is on record?
**A.** The value was -6.17%.

**Q.** For `COc1cccc2c(=O)c3c(cnn3C)n(C)c12`, which “activity change, negative = cytotoxicity” value is on record?
**A.** The value was -1.18%.

**Q.** For `O=C(O)c1ccc(N/N=C/c2ccc(-c3ccccc3Cl)o2)cc1`, which “activity change, negative = cytotoxicity” value is on record?
**A.** The value was -1.29%.

**Q.** For `CN1CCc2c(sc(NC(=O)C3CCCCC3)c2C(N)=O)C1`, which “activity change, negative = cytotoxicity” value is on record?
**A.** The value was -14.3%.
